KKLEB cytotox – cytotoxicity in KKLEB CF airway cells, primary screen, cytotoxicity control for CF NF-kB inhibitor project, cell-based, uHTS, fluorescence assay plates; KKLEB CF airway cells viability, ATPlite luminescence, overnight; stronger effect = lower value; cells stimulated with P. aeruginosa culture filtrate; activity change (cytotoxicity), % at 5 µM; hit rate 0.36% among 360,000; AID 602141, 2011;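 active = corrected activity change at or below -50% at 5 µM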
HIF-2a block – HIF-2a reporter inhibitors, primary screen, luminescence, 786-0 RCC cells | 786-0 RCC cells HIF-2a reporter, luciferase luminescence, overnight | inhibition, % at 18.8 µM | hit rate 0.72% among 360,000 | AID 624352, 2012;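 active = inhibition of the luminescence signal of 40% or more relative to plate controls, in a single-dose primary screen at 18.75 µM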
TROY NFkB inh – inhibitors of TROY-driven NF-kB signaling, primary screen, Q293 LMP1-TROYcd cells, NF-kB luciferase, uHTS | Q293 LMP1-TROYcd NF-kB luciferase reporter, 4 h | inhibition, % at 10 µM | hit rate 0.98% among 360,000;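 active = compounds whose plate-normalised and pattern-corrected inhibition of the luciferase reporter signal at the single screening dose is 50% or more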
Peg3 prom inh – Peg3 promoter-driven luciferase inhibitors, primary screen, cell-based, HeLa, luciferase luminescence. hit rate 1.7% among 360,000. HeLa PEG-Prom luciferase reporter, overnight. AID 588405, 2011. inhibition, % at 20 µM;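 active = inhibition of at least 50% at 20 µM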
TWEAK Fn14 block – inhibitors of TWEAK-Fn14 signaling, primary screen, luciferase reporter cells, uHTS; inhibition, % at 10 µM; AID 1159606, 2016; TWEAK-stimulated Fn14 reporter cells, luciferase luminescence, 8 h; hit rate 2% among 360,000; in the data active = inhibition above about 50%
CF NFkB block – inhibitors of PAF-induced NF-kB signaling, primary screen, cell-based, GFP fluorescence, uHTS. hit rate 0.86% among 360,000. KKLEB NF-kB-GFP reporter, GFP fluorescence overnight. inhibition, % at 5 µM;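 active = at least 50% inhibition at 5 µM, scaled per plate between neutral and stimulator controls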;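 note: PAF is a Pseudomonas aeruginosa culture filtrate used as stimulus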
Hits are given with their value; 0 = inactive; - = not tested or not shown. Shown are actives, neighbours in structure and some others; about 4% of the full set was active somewhere.

SMILES | KKLEB cytotox | HIF-2a block | TROY NFkB inh | Peg3 prom inh | TWEAK Fn14 block | CF NFkB block
Cc1ccc(NS(=O)(=O)c2ccc3c(c2)C(=O)c2ccccc2C3=O)c(C)c1 | 0 | 0 | 0 | 0 | 0 | 0
Cc1ccsc1/C=C1\CCc2ccccc2C1=O | 0 | 0 | 0 | 0 | 81.7 | 0
CN(C)CCCNC(=O)c1ccc(Cl)c(S(=O)(=O)N2CCCCCC2)c1 | 0 | 0 | 0 | 91 | 0 | 0
O=C1/C(=C/Nc2ccc3c(c2)OCO3)CCc2ccccc21 | -53.0 | 0 | 0 | 0 | 0 | 0
O=C(Cc1ccccn1)c1ccc(Cl)cc1 | 0 | 0 | 0 | 0 | 0 | 0
Cc1ccc(CNc2ccc(N3CCOCC3)cc2)s1 | 0 | 0 | 50 | 0 | 0 | 0
Cc1c(C(=O)OCC2CCCO2)[nH]c2c1C(=O)CC(c1ccco1)C2 (configuration not stated) | 0 | 0 | 0 | 0 | 0 | 0
Cc1ccc(NC(=O)c2ccc3c(c2)N(CC(=O)NC(C)C)C(=O)C(C)(C)O3)cc1 | 0 | 0 | 0 | 0 | 0 | 0
O=C(COC(=O)c1ccc(Cl)c(S(=O)(=O)N2CCCCCC2)c1)Nc1ccccc1 | 0 | 0 | 58 | 0 | 0 | 0
COC(=O)c1ccc(CNC(=O)Cn2cnc3c(SC)nc(N)nc32)cc1 | 0 | 0 | 0 | 0 | 0 | 0
COc1ccc(S(=O)(=O)NCCSCc2ccco2)cc1 | 0 | 0 | - | 0 | 72 | 0
COc1ccc(Cl)cc1-c1cc(C(=O)Nc2ccc(C)c(NS(C)(=O)=O)c2)[nH]n1 | 0 | 0 | 52.9 | 69.4 | 72.3 | 0
Cc1ccc(C2CN=NC23CCc2ccccc2C3=O)cc1 (configuration not stated) | 0 | 0 | 0 | 0 | 55.1 | 0
COc1ccc([C@H]2CC(=O)C=C(c3cccc4c3Oc3ccccc3S4)C2)cc1OC | 0 | 0 | 0 | 0 | 0 | 0
O=C(Nc1c(F)cccc1F)c1cnc(N2CCN(c3ccccn3)CC2)c2ccccc12 | 0 | 0 | 0 | 72.5 | 60.1 | 0
C[C@@H]1CN([C@H](C)CO)C(=O)c2cc(Br)cnc2O[C@@H]1CN(C)C(=O)Nc1ccccc1 | 0 | 0 | 0 | 0 | 0 | 0
O=c1c2ccc(F)cc2sn1-c1ccccc1 | 0 | 0 | 0 | 0 | 0 | 54
Cc1cc(C)c(C)c(OCC(=O)O/N=C(\N)c2ccccn2)c1 | 0 | 0 | 0 | 0 | 0 | 0
CC(C)NC(=O)CC(c1ccccc1)c1cc(Br)ccc1O (configuration not stated) | 0 | 0 | 0 | 0 | 0 | 0
NC(=O)c1ccc[n+]([C@H]2O[C@@H](COP(=O)([O-])OP(=O)(O)OC[C@H]3O[C@@H](n4cnc5c(N)ncnc54)[C@H](O)[C@@H]3O)[C@H](O)[C@@H]2O)c1 | 0 | 0 | 0 | 0 | 0 | 0
CCOCCCNC(=O)CCN1C(=O)c2ccccc2Sc2ncccc21 | 0 | 0 | 0 | 0 | 0 | 0
CC(=O)NCCNC(=O)c1ccc(CSc2nc3ccccc3s2)cc1 | 0 | 0 | 69 | 0 | 85 | 0
C=CCNC(=O)N1CCCC(C(=O)c2cccc(OC(C)C)c2)C1 (configuration not stated) | 0 | 0 | 0 | 0 | 0 | 0
COc1ccc(NC(=O)c2oc3ccc(S(=O)(=O)N4CCC5(CC4)OCCO5)cc3c2C)cc1 | 0 | 0 | 0 | 69 | 53 | 0
CC(C)(C)c1ccc(Oc2ccc(N)cn2)cc1 | 0 | 77.2 | 0 | 0 | 0 | 0
SMILES | KKLEB cytotox | HIF-2a block | TROY NFkB inh | Peg3 prom inh | TWEAK Fn14 block | CF NFkB block
COc1ccc(C(C)=O)cc1CSc1nnc(Nc2ccc(C)cc2)s1 | 0 | 0 | 0 | 0 | 62.6 | 0
CCN(CC)C(=O)c1ccc2nc3ccccc3nc2c1 | 0 | 0 | 0 | 0 | 0 | 0
CC1CC(C)(C)CC2(C1)NC(=O)N(CC(=O)Nc1cc([N+](=O)[O-])ccc1F)C2=O (configuration not stated) | 0 | 0 | 0 | 0 | 0 | 0
O=c1c2c(nc3cc(-c4ccc(F)cc4)[nH]n13)CCCC2 | 0 | 0 | 55.8 | 0 | 79.7 | 0
C=CCn1c(O)c(C2=c3ccccc3=NC2=O)sc1=Nc1ccc(O)cc1 | 0 | 0 | 0 | 63 | 0 | 0
Cc1ccccc1CN1C(=O)/C(=C\c2ccc(C(=O)NCCN3CCOCC3)cc2)Sc2ccccc21 | 0 | 0 | 0 | 56.6 | 0 | 0
COc1ccc(OC)c2[nH]c(C(=O)N/N=C/c3ccccc3O)cc12 | 0 | 0 | 0 | 63 | 0 | 0
CCOC(=O)C1=C(CC)Nc2ccccc2N=C1NC(=O)c1cc(S(=O)(=O)N2CCOCC2)ccc1C | 0 | 0 | 0 | 0 | 0 | 0
COc1ccc(-c2nc(CN3CCN(c4cc(C)nc(C)c4)CC3)c(C)o2)c2ccccc12 | 0 | 0 | 0 | 82 | 0 | 0
OCC1OC(Nc2ccccc2C=NO)C(O)C1O (configuration not stated) | 0 | 0 | 0 | 0 | 0 | 0
COc1ccc(C2c3sc(=O)[nH]c3SC3C4CCC(C4)C23)cc1 (configuration not stated) | 0 | 0 | - | 0 | 64.5 | 0
O=C(COC(=O)C12CC3CC(CC(Cl)(C3)C1)C2)Nc1ccccc1 | 0 | 0 | 0 | 0 | 0 | 0
O=C(Nc1cccc(OCC(=O)N2CCOCC2)c1)c1ccc(C(F)(F)F)cc1 | 0 | 0 | 0 | 0 | 0 | 0
CC(C)=CCC/C(C)=C/CNC(=O)C[C@H]1C[C@H](C(=O)N(C(C)C)C(C)C)[C@@]2(C)c3[nH]c4ccc(Cl)cc4c3CCN2C1=O | 0 | 0 | 0 | 0 | 55.9 | 0
O=C(NCCO)c1cc2ccccc2c(=O)s1 | 0 | 0 | 0 | 0 | 0 | 0
Cc1nn(-c2cccc(C(F)(F)F)c2)c(Cl)c1/C=N/Nc1cccc(C(=O)O)c1 | 0 | 0 | 0 | 0 | 0 | 0
CCOc1ccc(-c2cc(C(=O)NCCCN3CCCC3)c3ccccc3n2)cc1 | 0 | 0 | 0 | 0 | 0 | 0
CCOC(=O)c1sc(NC(=O)CN2C(=O)C3CC=CCC3C2=O)nc1C (configuration not stated) | 0 | 0 | 0 | 89 | 0 | 0
O=C(O)c1cc(-c2ccccc2Cl)n(-c2ccc(F)cc2)n1 | 0 | 0 | 0 | 0 | 0 | 0
CCCCCCNC(=O)CC(c1ccccc1)c1cc(Br)ccc1O (configuration not stated) | 0 | 0 | 55 | 0 | 0 | 0
Cc1cc(S(=O)(=O)ON2C(=O)c3ccccc3C2=O)ccc1F | 0 | 0 | 0 | 61 | 0 | 0

Screening results deposited in PubChem by Sanford-Burnham Center for Chemical Genomics.
